Measurements published in PubChem BioAssay (NCATS).
Inconclusive results are not listed. Active and inactive are the calls of the source. Calls come from the whole dose curve; as a rule, active = well fitted curve in the direction sought with a large enough effect; inconclusive = small, poorly fitted or top-dose-only effect, or another doubt; inactive = no such curve, though single readings can be large; an effect the other way counts as inactive or inconclusive. Numbered stars: 1 amine (or outer) side, 2 acyl side, 3 side chain; on linkers, the order of the positions; unused ones are H or OH. Bridge positions count the residues as written; N and C are the ends. Square brackets hold non-standard residues; d marks the D form. Peptide text beside a SMILES is read from it. I, II: the chains in the order shown. Actinocin(9to1) = Cc1c2oc3c(C)ccc(C(=O)[*:1])c3nc-2c(C(=O)[*:2])c(N)c1=O; NMeV = CN[C@H](C(=O)O)C(C)C; Sar = CNCC(=O)O

Columns and labels:
[1] = qHTS of pediatric cancer cell lines to identify multiple opportunities for drug repurposing: Confirmatory screen for A673 cells (AID 1347110);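 note: cells exposed to compound for 48 h before the viability read; nearly all actives have a fitted effect of over 65% in size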; note: potency is the fitted concentration of half-maximal effect
Method in brief: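 A673 cells seeded at 500-1,000 cells/well, rested 5 h, then dosed; primary MIPE 11-point (0.78 nM to 46 µM), NPC (0.59 nM to 46 µM); confirmatory 11-point. CellTiter-Glo luminescence after 48 h.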

[2] = qHTS of pediatric cancer cell lines to identify multiple opportunities for drug repurposing: Confirmatory screen for SK-N-MC cells (AID 1347111);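 note: potency is the fitted concentration of half-maximal effect; cells exposed to compound for 48 h before the readout; nearly all actives have a fitted effect of over 70% in size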
Method in brief: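 Metabolically active cells were quantified by ATP-dependent luminescence (CellTiter-Glo, 15 min at room temperature) following 48 h treatment. Cells had been plated at 500-1,000 per well and settled for 5 h beforehand.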

[3] = qHTS of pediatric cancer cell lines to identify multiple opportunities for drug repurposing: Confirmatory screen for LAN-5 cells (AID 1347113); note: nearly all actives have a fitted effect of over 65% in size; note: potency is the fitted concentration of half-maximal effect
Method in brief: (§1)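 Cells (500-1,000/well) in growth media were settled 5 h at 37 degrees C, then given compounds for 48 h. Viability was read as CellTiter-Glo luminescence. Primary runs used MIPE at 11 points (0.78 nM-46 µM) and NPC at 8 points (0.59 nM-46 µM); follow-ups used 11 points.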

[4] = qHTS of pediatric cancer cell lines to identify multiple opportunities for drug repurposing: Confirmatory screen for NB-EBc1 cells (AID 1347115);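 note: cells exposed to compound for 48 h before the viability read; nearly all actives have a fitted effect of over 45% in size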; note: potency is the fitted concentration of half-maximal effect
Method in brief: as §1

[5] = qHTS of pediatric cancer cell lines to identify multiple opportunities for drug repurposing: Primary screen for Rh41 cells (AID 1347108); note: nearly all actives have a fitted effect of over 70% in size; note: potency is the fitted concentration of half-maximal effect
Method in brief: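 Following a 5-hour attachment period, cells at 500-1,000/well received compounds and were cultured for 48 hours. CellTiter-Glo was added and luminescence read to estimate viable, metabolically active cells.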

[6] = qHTS of pediatric cancer cell lines to identify multiple opportunities for drug repurposing: Primary screen for Rh30 cells (AID 1347107); note: series mostly up to about 46 µM; nearly all actives have a fitted effect of over 75% in size
Method in brief: as §1

[7] = qHTS of pediatric cancer cell lines to identify multiple opportunities for drug repurposing: Confirmatory screen for BT-12 cells (AID 1347112); note: nearly all actives have a fitted effect of over 55% in size; note: potency is the fitted concentration of half-maximal effect
Method in brief: as §1

[8] = qHTS of pediatric cancer cell lines to identify multiple opportunities for drug repurposing: Confirmatory screen for NB1643 cells (AID 1347109); note: nearly all actives have a fitted effect of over 45% in size; note: potency is the fitted concentration of half-maximal effect
Method in brief: as §1

[9] = qHTS of pediatric cancer cell lines to identify multiple opportunities for drug repurposing: Confirmatory screen for SJ-GBM2 cells (AID 1347116); note: nearly all actives have a fitted effect of over 60% in size; note: potency is the fitted concentration of half-maximal effect
Method in brief: (§2)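 Viability measured as metabolically active cells via CellTiter-Glo luminescence following 48 hours of compound exposure, 11-point dilutions in confirmatory testing. 500-1,000 cells/well plated 5 hours before dosing; controls were DMSO and 2.3 µM bortezomib.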

[10] = qHTS of pediatric cancer cell lines to identify multiple opportunities for drug repurposing: Confirmatory screen for DAOY cells (AID 1347114); note: nearly all actives have a fitted effect of over 65% in size; note: potency is the fitted concentration of half-maximal effect
Method in brief: as §2

Measured: Potency

CC(=O)O[C@]1(C(C)=O)CC[C@H]2[C@@H]3C[C@H](C)C4=CC(=O)CC[C@]4(C)[C@H]3CC[C@@]21C
active: [1] 1.31 µM | [2] 23.3 µM
inactive: [3] | [4]

CCCCCCCCCCCCCCCC[N+](C)(C)CC
active: [5] 13.3 µM

CCOc1ccc2nc3cc(N)ccc3c(N)c2c1
active: [5] 18.8 µM | [1] 18.5 µM | [7] 16.5 µM
inactive: [6]

C=C1C[C@H]2[C@@H]3C=C(C)C4=CC(=O)CC[C@]4(C)[C@H]3CC[C@]2(C)[C@@]1(OC(C)=O)C(C)=O
active: [2] 2.61 µM
not listed: [1] | [7] | [10]
inactive: all other assays above

COc1cc(C=C2CCC/C(=C\c3ccc(O)c(OC)c3)C2=O)ccc1O
active: [8] 18.5 µM | [1] 0.185 µM | [2] 0.465 µM | [7] 18.5 µM | [3] 5.85 µM | [10] 14.7 µM | [4] 23.3 µM | [9] 18.5 µM

COc1c(C)c2c(c(O)c1C/C=C(\C)CCC(=O)O)C(=O)OC2
active: [1] 2.61 µM | [7] 4.65 µM
inactive: [6]

CC(=O)OCC(=O)[C@@]1(O)[C@H](C)C[C@H]2[C@@H]3CCC4=CC(=O)C=C[C@]4(C)[C@@]3(F)[C@@H](O)C[C@@]21C
active: [8] 20.8 µM | [1] 9.27 µM | [2] 29.3 µM
inactive: [6] | [5] | [4]

CC(=O)OCC(=O)[C@@]12OC(C)(C)O[C@@H]1C[C@H]1[C@@H]3C[C@H](F)C4=CC(=O)C=C[C@]4(C)[C@@]3(F)[C@@H](O)C[C@@]12C
not listed: [1] | [2]
inactive: all other assays above

C[C@@H]1C[C@H]2[C@@H]3C[C@H](F)C4=CC(=O)C(Cl)=C[C@]4(C)[C@@]3(F)[C@@H](O)C[C@]2(C)[C@@]1(O)C(=O)CO
inactive: [6] | [5] | [1] | [10]

CC1(C)O[C@@H]2C[C@H]3[C@@H]4C[C@H](F)C5=CC(=O)CC[C@]5(C)[C@H]4[C@@H](O)C[C@]3(C)[C@]2(C(=O)CO)O1
not listed: [2]
inactive: all other assays above

C[C@@H]1CN(CCCn2c3ccccc3c3ccccc32)C[C@H](C)N1
inactive: [6] | [5]
active: [3] 32.9 µM | [10] 20.8 µM | [4] 14.7 µM

CC(=O)OCC(=O)[C@@]12N=C(C)O[C@@H]1C[C@H]1[C@@H]3CCC4=CC(=O)C=C[C@]4(C)[C@H]3[C@@H](O)C[C@@]12C
inactive: [6] | [5] | [10]
active: [8] 2.33 µM | [1] 0.293 µM | [2] 0.261 µM | [3] 1.47 µM | [9] 1.04 µM

COCc1c(C(C)C)nc(C(C)C)c(/C=C/[C@@H](O)C[C@@H](O)CC(=O)O)c1-c1ccc(F)cc1
active: [1] 0.414 µM | [2] 2.93 µM | [3] 13.1 µM | [10] 0.414 µM | [4] 4.14 µM | [9] 2.61 µM
inactive: [6]

CCC(C(=O)OCCN(CC)CC)c1ccccc1 (centres undefined)
active: [2] 13.1 µM
not listed: [1]
inactive: all other assays above

CC(=O)Oc1ccc2c(c1)CC[C@@H]1[C@@H]2CC[C@]2(C)[C@@H](O)CC[C@@H]12
inactive: [6] | [5] | [7] | [9]
active: [2] 6.57 µM

CCCCCCC[N+](CC)(CC)CCCCc1ccc(Cl)cc1
inactive: [10]
active: [5] 15 µM | [8] 14.7 µM | [1] 3.69 µM | [2] 9.27 µM | [7] 8.27 µM | [3] 8.27 µM

C[C@]12C=CC(=O)C=C1CC[C@@H]1[C@@H]2[C@@H](O)C[C@@]2(C)[C@H]1CC[C@]2(O)C(=O)CO
inactive: [6] | [5] | [7] | [10] | [4] | [9]

COc1cccc2c1C(=O)c1c(O)c3c(c(O)c1C2=O)C[C@@](O)(C(=O)CO)C[C@@H]3O[C@H]1C[C@H](N)[C@H](O)[C@H](C)O1
inactive: [6]
active: [5] 1.68 µM | [1] 0.928 µM | [2] 0.293 µM | [7] 4.65 µM | [3] 1.04 µM | [10] 9.27 µM | [4] 3.29 µM | [9] 2.61 µM

Cc1ccc(O)c2ncccc12
active: [5] 4.73 µM

Cc1c2oc3c(C)ccc(C(=O)N[C@@H]4C(=O)N[C@H](C(C)C)C(=O)N5CCC[C@H]5C(=O)N(C)CC(=O)N(C)[C@@H](C(C)C)C(=O)O[C@@H]4C)c3nc-2c(C(=O)N[C@@H]2C(=O)N[C@H](C(C)C)C(=O)N3CCC[C@H]3C(=O)N(C)CC(=O)N(C)[C@@H](C(C)C)C(=O)O[C@@H]2C)c(N)c1=O (I: T[dV]P[Sar][NMeV] / II: T[dV]P[Sar][NMeV]; ester I:1-I:C, II:1-II:C; linker I:N-II:N via Actinocin(9to1))
active: [1] 0.0131 µM | [2] 0.0052 µM | [7] 0.0208 µM | [3] 0.0023 µM | [10] 0.0261 µM | [9] 0.0261 µM
inactive: [6] | [8] | [4]

C[C@@H]1C[C@H]2[C@@H]3CCC4=CC(=O)C=C[C@]4(C)[C@@]3(F)[C@@H](O)C[C@]2(C)[C@H]1C(=O)CO
not listed: [2]
inactive: all other assays above

OC[C@H]1O[C@@H](n2cnc3c(=S)nc[nH]c32)[C@H](O)[C@@H]1O
active: [1] 2.08 µM | [7] 14.7 µM | [3] 1.17 µM | [4] 3.69 µM

O=C(CCCN1CCC(O)(c2ccc(Br)cc2)CC1)c1ccc(F)cc1
active: [2] 2.61 µM
not listed: [1] | [3] | [10]
inactive: all other assays above

CN(C)C(=S)SC(=S)N(C)C
inactive: [10] | [9]
active: [5] 0.944 µM | [8] 9.27 µM | [1] 2.61 µM | [2] 2.93 µM | [7] 4.65 µM | [3] 3.69 µM

CC(C)(C)CC(C)(C)c1ccc(OCCOCC[N+](C)(C)Cc2ccccc2)cc1
active: [5] 16.8 µM
